Laboratory results as given in PubChem BioAssay.
For some assays here: Results with a measured potency or affinity are listed apart. Activity calls are given as the source filed them.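 How the source made its calls, unless noted: active means primary screen hit whose calcium fluorescence ratio, in both repeats, exceeds the weak agonist control mean by 3 SD; inactive means the rest.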

Columns and labels:
[1] = system: TRPC4 beta (transient receptor potential cation channel C4), mouse; test: TRPC4 cation channel opening, retest – cell-based, Fluo4 calcium, HEK293 TRPC4beta/mu-opioid, duplicates, 10 µM, confirmation (AID 2426;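 active means fluorescence ratio normalized to control raised more than 50% in primary screen plus both repeat runs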); details: Fluo4 calcium fluorescence, at 10 µM; hits give high values
[2] = system: transient receptor potential cation channel C4 beta (TRPC4), mouse; test: TRPC4 cation channel opening, second retest – cell-based, second round, Fluo4, HEK293 TRPC4beta/mu-opioid, 1 µM, confirmation (AID 2461;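 active means primary screen active and over 50% activation in each of two duplicate runs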); details: Fluo4 calcium fluorescence, at 1 µM; hits give high values
[3] = system: TRPC4 (transient receptor potential cation channel C4 beta), mouse; test: potentiation of DAMGO EC20 TRPC4 response – cell-based, second round, Fluo-4, HEK293 TRPC4beta/mu-opioid, 1 µM, confirmation (AID 2554;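 active means primary screen hit whose fluorescence ratio, in both repeats, exceeds the weak agonist control mean by 3 SD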); details: DAMGO EC20, Fluo-4 calcium flux, at 1 µM; hits give high values
[4] = system: TRPC4 beta (transient receptor potential cation channel C4), mouse; test: potentiation of DAMGO EC20 TRPC4 response – cell-based, Fluo-4, HEK293 TRPC4beta/mu-opioid, confirmation (AID 2555); details: DAMGO EC20, Fluo-4 calcium flux, at 10 µM; hits give high values
[5] = molecular target: Short transient receptor potential channel 4 (Mus musculus) (UniProt Q9QUQ5); test: blockers of DAMGO-evoked TRPC4 calcium flux – cell-based, Fluo4, HEK293 TRPC4beta/mu-opioid, confirmation (AID 2636;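 active means calcium signal cut by more than 3 SD below the full-agonist control yet still positive, in both repeats and the earlier primary screen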); details: at 10 µM; hits give high values
Short transient receptor potential channel 4 (Mus musculus), sequence (Q9QUQ5 whole entry, looked up): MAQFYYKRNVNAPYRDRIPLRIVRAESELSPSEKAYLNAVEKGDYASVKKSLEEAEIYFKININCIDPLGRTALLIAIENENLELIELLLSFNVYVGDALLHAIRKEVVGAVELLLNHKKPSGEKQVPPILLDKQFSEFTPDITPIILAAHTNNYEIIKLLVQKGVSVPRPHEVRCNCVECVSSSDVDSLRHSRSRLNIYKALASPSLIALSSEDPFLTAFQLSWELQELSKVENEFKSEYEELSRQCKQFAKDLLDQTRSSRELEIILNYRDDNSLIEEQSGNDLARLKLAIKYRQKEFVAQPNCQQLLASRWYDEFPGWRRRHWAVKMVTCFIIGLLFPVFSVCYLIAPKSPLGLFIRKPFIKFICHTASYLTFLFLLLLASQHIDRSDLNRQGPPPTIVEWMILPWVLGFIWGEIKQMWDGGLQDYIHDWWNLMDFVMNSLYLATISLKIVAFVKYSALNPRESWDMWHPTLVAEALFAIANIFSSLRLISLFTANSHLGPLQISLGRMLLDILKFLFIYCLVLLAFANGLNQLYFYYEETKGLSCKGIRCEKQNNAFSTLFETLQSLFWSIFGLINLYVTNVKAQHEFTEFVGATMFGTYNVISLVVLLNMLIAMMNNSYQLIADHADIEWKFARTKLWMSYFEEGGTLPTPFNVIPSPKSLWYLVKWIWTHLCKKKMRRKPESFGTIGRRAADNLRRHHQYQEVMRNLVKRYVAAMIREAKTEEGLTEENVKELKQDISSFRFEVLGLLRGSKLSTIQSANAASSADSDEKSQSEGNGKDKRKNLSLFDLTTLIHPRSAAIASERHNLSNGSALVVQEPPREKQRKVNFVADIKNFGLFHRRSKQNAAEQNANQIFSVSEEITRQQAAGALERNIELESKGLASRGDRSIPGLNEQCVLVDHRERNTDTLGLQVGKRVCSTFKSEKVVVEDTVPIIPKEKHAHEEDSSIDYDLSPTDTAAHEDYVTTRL

[6] = molecular target: Short transient receptor potential channel 4 (Mus musculus) (UniProt Q9QUQ5); test: blockers of DAMGO-evoked TRPC4 calcium flux – cell-based, second round, Fluo4, HEK293 TRPC4beta/mu-opioid, 1 µM, confirmation (AID 2637;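 active means calcium signal ratio cut to more than 3 SD under the fully stimulated control mean yet still positive, in both repeats and the primary screen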;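 on inhibition: percent of integrated ratio relative to wells lacking test compound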); details: at 1 µM; hits give high values
[7] = molecular target: Short transient receptor potential channel 4 (Mus musculus) (UniProt Q9QUQ5); test: calcium entry via TRPC4 opening agents – cell-based, HEK293 TRPC4/mu-opioid, Fluo-4 calcium, dose response (AID 434937;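 active means primary screen activator hit with a dose response curve and TRPC4 channel activation at any tested dose; inactive means no activation, no dose response, or not a primary hit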)
[8] = molecular target: Short transient receptor potential channel 4 (Mus musculus) (UniProt Q9QUQ5); test: block of DAMGO-driven TRPC4 calcium entry – cell-based, HEK293 TRPC4/mu-opioid, Fluo-4 calcium, dose response (AID 434942;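 active means primary screen inhibitor hit that blocks the TRPC4 channel at some tested dose, yielding a dose curve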)
[9] = molecular target: Short transient receptor potential channel 6 (Mus musculus) (UniProt Q61143); test: TRPC6 blockade by TRPC4 inhibitor hits – cell-based, HEK293, membrane potential dye, duplicate, selectivity assay for TRPC4 inhibitor project, confirmation (AID 434948;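 active means active in primary screen and both duplicates, each dropping signal beyond three positive-control SD with fluorescence still positive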); details: HEK293 TRPC6, membrane potential dye fluorescence, at 10 µM; inhibition: hits give high values, stimulated with maximal-effect acetylcholine unless noted; outcome: stimulated with maximal-effect acetylcholine unless noted
Short transient receptor potential channel 6 (Mus musculus), sequence (Q61143 whole entry, looked up): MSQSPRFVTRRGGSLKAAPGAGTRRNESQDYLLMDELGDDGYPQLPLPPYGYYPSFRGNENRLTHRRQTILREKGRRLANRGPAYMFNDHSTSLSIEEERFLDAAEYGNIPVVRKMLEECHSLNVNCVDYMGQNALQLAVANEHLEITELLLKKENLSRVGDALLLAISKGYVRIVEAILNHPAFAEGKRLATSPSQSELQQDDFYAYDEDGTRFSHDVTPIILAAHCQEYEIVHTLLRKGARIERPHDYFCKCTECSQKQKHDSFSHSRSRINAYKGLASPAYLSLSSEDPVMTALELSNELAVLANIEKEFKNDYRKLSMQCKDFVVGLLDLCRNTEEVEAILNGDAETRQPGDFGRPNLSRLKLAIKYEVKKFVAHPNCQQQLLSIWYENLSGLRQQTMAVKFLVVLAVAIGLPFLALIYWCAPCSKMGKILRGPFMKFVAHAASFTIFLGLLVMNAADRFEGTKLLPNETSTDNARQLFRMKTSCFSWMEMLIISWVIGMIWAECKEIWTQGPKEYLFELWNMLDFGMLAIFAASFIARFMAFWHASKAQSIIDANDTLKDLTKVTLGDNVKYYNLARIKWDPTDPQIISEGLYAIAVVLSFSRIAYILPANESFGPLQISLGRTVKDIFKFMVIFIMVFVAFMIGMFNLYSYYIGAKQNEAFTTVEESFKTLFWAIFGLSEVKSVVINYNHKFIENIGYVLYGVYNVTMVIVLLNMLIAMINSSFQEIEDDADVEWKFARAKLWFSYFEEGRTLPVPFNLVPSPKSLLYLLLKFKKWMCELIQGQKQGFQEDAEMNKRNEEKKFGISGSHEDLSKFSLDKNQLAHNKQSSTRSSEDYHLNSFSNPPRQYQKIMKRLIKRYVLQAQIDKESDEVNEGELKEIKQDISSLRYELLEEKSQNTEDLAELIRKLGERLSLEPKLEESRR

[10] = molecular target: Short transient receptor potential channel 6 (Mus musculus) (UniProt Q61143); test: TRPC6 opening by TRPC4 activator hits – cell-based, HEK293, membrane potential dye, duplicate, selectivity assay for TRPC4 activator project, confirmation (AID 434950;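 active means membrane potential signal rise above negative control mean plus 3 SD in both duplicates, also active in the earlier TRPC4 screen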); details: HEK293 TRPC6, membrane potential fluorescence, at 10 µM; activation: hits give high values; outcome: activation
[11] = molecular target: Short transient receptor potential channel 6 (Mus musculus) (UniProt Q61143); test: positive modulators of mouse TRPC6 channel – HEK293 cells, membrane potential dye, duplicate, selectivity assay for TRPC4 potentiator project, confirmation (AID 434952;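 active means compound raising the membrane signal above positive-control mean plus 3 SD in both repeats, and a primary screen hit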); details: HEK293 TRPC6, membrane potential dye fluorescence, at 10 µM; maximal acetylcholine added after compound unless noted
[12] = molecular target: Short transient receptor potential channel 4 (Mus musculus) (UniProt Q9QUQ5); test: calcium flux activators in TRPC4/5HT1a cells, counter-screen for TRPC4 activator project, cell-based, second counter screen, HEK293 TRPC4/5HT1a, Fluo-4 (AID 434977;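 active means calcium signal rise above buffer-control mean plus 5 SD in both duplicates, and also a hit in the primary screen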); details: Fluo-4 calcium flux, at 10 µM; hits give high values
[13] = serotonin-gated TRPC4 signal block – cell-based, second counter screen, HEK293 TRPC4/5HT1a, Fluo-4, counter-screen for TRPC4 inhibitor project, confirmation (AID 434978;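 active means primary screen active whose calcium signal fell more than 3 SD beyond the full-serotonin control mean in both duplicate plates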;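 on outcome: serotonin given first at submaximal then at maximal dose after compound preincubation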); details: Fluo-4 calcium flux, at 10 µM; inhibition: hits give high values, serotonin added to trigger calcium flux unless noted; outcome: serotonin added to trigger calcium flux unless noted
[14] = system: TRPC4 (mouse), co-expressed with 5HT1a in HEK293; test: enhancement of serotonin-evoked TRPC4 response – cell-based, second counter screen, HEK293 TRPC4/5HT1a, Fluo-4, counter-screen for TRPC4 potentiator project, confirmation (AID 434979;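 active means signal rise over 3 SD above mean of control wells given weak agonist, in both repeats and first screen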); details: Fluo-4 calcium flux, at 10 µM; outcome: serotonin added at its EC20 dose unless noted; potentiation: hits give high values, serotonin added at its EC20 dose unless noted
[15] = nonspecific calcium rise without TRPC4 – cell-based, HEK293 mu-opioid receptor line, counter-screen for TRPC4 activator project, confirmation (AID 449723;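 active means hit in primary screen, with calcium signal over 5 SD above buffer well mean in both duplicates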;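 further: counter screen cells carry the mu-opioid receptor alone and lack TRPC4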); details: HEK293 mu-opioid cells, Fluo-4 calcium fluorescence, at 10 µM; hits give high values
[16] = nonspecific potentiation of DAMGO calcium response – cell-based, HEK293 mu-opioid receptor line, counter-screen for TRPC4 allosteric potentiator project, confirmation (AID 449724;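 active means calcium signal rise more than 3 SD above the low-dose agonist control mean, in both duplicate plates and the primary screen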); details: HEK293 mu-opioid receptor cells, Fluo-4 calcium flux, at 10 µM; compound added before EC20 DAMGO stimulus unless noted
[17] = molecular target: Short transient receptor potential channel 4 (Mus musculus) (UniProt Q9QUQ5); test: potentiation of DAMGO-evoked TRPC4 calcium signal – cell-based, HEK293 TRPC4/mu-opioid, Fluo-4 calcium, EC20 DAMGO, dose response (AID 434941;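 active means earlier screen potentiator hit that boosts the TRPC4 ion channel at some dose, with a dose response; inactive means no potentiation, no dose response, or not a prior hit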;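 further: calcium entry triggered by an EC20 dose of DAMGO at the co-expressed mu-opioid receptor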)

CCN1CCN(Cc2cc(Br)ccc2O)CC1
active: potentiation [3] 19% | potentiation [4] 22% | potentiation [14] 16.8%
inactive: outcome [1] | outcome [2] | outcome [5] | outcome [6] | outcome [7] | outcome [8] | outcome [9] | outcome [10] | outcome [11] | outcome [12] | outcome [13] | outcome [15] | outcome [16]

COc1ccc(OC)c(N2Cc3ccccc3C2=N)c1
active: inhibition [5] 96% | inhibition [6] 56% | inhibition [13] 21.8%
inactive: outcome [1] | outcome [2] | outcome [3] | outcome [4] | outcome [7] | outcome [17] | outcome [9] | outcome [10] | outcome [11] | outcome [12] | outcome [14] | outcome [15] | outcome [16]

O=C(c1ccc(Cl)cc1)C1CCCN(C2CCSCC2)C1 (configuration not stated)
inactive: outcome [1] | outcome [2] | outcome [3] | outcome [4] | outcome [7] | outcome [17] | outcome [9] | outcome [10] | outcome [11] | outcome [12] | outcome [14] | outcome [15] | outcome [16]
active: inhibition [5] 86% | inhibition [6] 64% | inhibition [13] 31.4%

CCCCc1ncc(CN2CCCC(C(=O)c3ccc(SC)cc3)C2)[nH]1 (configuration not stated)
inactive: outcome [1] | outcome [2] | outcome [3] | outcome [4] | outcome [7] | outcome [17] | outcome [9] | outcome [10] | outcome [11] | outcome [12] | outcome [14] | outcome [15] | outcome [16]
active: inhibition [5] 90% | inhibition [6] 45% | inhibition [13] 41.9%

COc1cccc(O)c1CN1CCCC(C(=O)c2sccc2C)C1 (configuration not stated)
active: inhibition [5] 94% | inhibition [6] 40% | inhibition [13] 29.8%
inactive: outcome [1] | outcome [2] | outcome [3] | outcome [4] | outcome [7] | outcome [17] | outcome [9] | outcome [10] | outcome [11] | outcome [12] | outcome [14] | outcome [15] | outcome [16]

CC(Cc1ccccc1)NCC(=O)Nc1cc(N(C)C)nc2ccccc12 (configuration not stated)
active: inhibition [5] 82% | inhibition [13] 46%
inactive: outcome [1] | outcome [2] | outcome [3] | outcome [4] | outcome [6] | outcome [7] | outcome [17] | outcome [8] | outcome [9] | outcome [10] | outcome [11] | outcome [12] | outcome [14] | outcome [15] | outcome [16]

CCN1CCN(c2cc(N3CCCC3)c([N+](=O)[O-])cc2F)CC1
inactive: outcome [1] | outcome [2] | outcome [5] | outcome [6] | outcome [7] | outcome [17] | outcome [8] | outcome [9] | outcome [10] | outcome [11] | outcome [12] | outcome [13] | outcome [15] | outcome [16]
active: potentiation [3] 31% | potentiation [4] 11% | potentiation [14] 17.9%

CCOC(=O)C1(CCc2ccccc2)CCN(Cc2cccc3c2OCO3)CC1
inactive: outcome [1] | outcome [2] | outcome [3] | outcome [4] | outcome [6] | outcome [7] | outcome [17] | outcome [9] | outcome [10] | outcome [11] | outcome [12] | outcome [13] | outcome [14] | outcome [15] | outcome [16]
active: inhibition [5] 102%

COc1ccc(CN2CCCC(C(=O)c3sccc3C)C2)cc1O (configuration not stated)
active: inhibition [5] 90% | inhibition [13] 21.3%
inactive: outcome [1] | outcome [2] | outcome [3] | outcome [4] | outcome [6] | outcome [7] | outcome [17] | outcome [9] | outcome [10] | outcome [11] | outcome [12] | outcome [14] | outcome [15] | outcome [16]

O=C(CN1CCCC1)Nc1ccc(Cl)cc1C(=O)c1ccccc1
active: inhibition [5] 90% | inhibition [13] 21.8%
inactive: outcome [1] | outcome [2] | outcome [3] | outcome [4] | outcome [6] | outcome [7] | outcome [17] | outcome [9] | outcome [10] | outcome [11] | outcome [12] | outcome [14] | outcome [15] | outcome [16]

Nc1ccccc1-[n+]1c(-c2ccccc2)cc(-c2ccccc2)cc1-c1ccccc1
inactive: outcome [1] | outcome [2] | outcome [4] | outcome [5] | outcome [6] | outcome [7] | outcome [17] | outcome [8] | outcome [9] | outcome [10] | outcome [11] | outcome [12] | outcome [13] | outcome [15] | outcome [16]
active: potentiation [3] 27% | potentiation [14] 20.7%

CCOc1c(Cl)cc(CNC(C)C(O)c2ccccc2)cc1OC (configuration not stated)
active: inhibition [5] 99%
inactive: outcome [1] | outcome [2] | outcome [3] | outcome [4] | outcome [6] | outcome [7] | outcome [17] | outcome [9] | outcome [10] | outcome [11] | outcome [12] | outcome [13] | outcome [14] | outcome [15] | outcome [16]

CCOC(=O)C1(c2ccccc2)CCN(CC(=O)Nc2ccc(C)cc2)CC1
inactive: outcome [1] | outcome [2] | outcome [3] | outcome [4] | outcome [6] | outcome [7] | outcome [17] | outcome [9] inactive [setting not given] | outcome [10] | outcome [11] inactive [setting not given] | outcome [12] | outcome [13] inactive [setting not given] | outcome [14] inactive [setting not given] | outcome [15] | outcome [16] inactive [setting not given]
active: inhibition [5] 80%

CCOC(=O)C(O)(c1ccc(NC(=S)NC(=O)c2ccc(Cl)cc2Cl)c(C)c1)C(F)(F)F (configuration not stated)
inactive: outcome [1] | outcome [2] | outcome [3] | outcome [5] | outcome [6] | outcome [7] | outcome [8] | outcome [9] | outcome [10] | outcome [11] | outcome [12] | outcome [13] | outcome [15] | outcome [16]
active: potentiation [4] 31% | potentiation [14] 28.1%
